Counter-ions that a name gives are not always drawn. ± gives the standard deviation of the averaged measurements.
Key:
[1] = system: Saccharomyces cerevisiae BY4741 SeMeCo community; test: mean cell size (pixel area) (pixels); higher = larger cells; details: 10 µM; 24 h; SM minimal medium
Method in brief: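 A four-plasmid fluorescent Saccharomyces cerevisiae BY4741 community was tested; each plasmid complements one auxotrophy and carries a fluorescent marker. An overnight preculture at OD600 = 1.0 was diluted to OD600 = 0.3, and 70 µl was added to 384-well plates acoustically predosed with drug (final 10 µM) in SM medium for 24 h. Cells were fixed with paraformaldehyde and imaged by automated confocal microscopy, with analysis in Harmony. Mean cell pixel area per well is averaged over 3 replicates. Same SeMeCo high-content imaging drug screen: Selleck FDA-approved drugs at 10 µM, 24 h in SM medium, 384-well plates, 3 replicates.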

[2] = system: Saccharomyces cerevisiae BY4741 SeMeCo community; test: z-score of prototroph abundance vs DMSO median; higher = larger share of this subpopulation than in DMSO controls; details: 10 µM; 24 h; SM minimal medium; subpopulation (auxotrophy): Prototroph
Method in brief: (§1)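 Automated confocal microscopy of paraformaldehyde-fixed cells was used to follow a Saccharomyces cerevisiae BY4741 community carrying four plasmids, each restoring one auxotrophy and encoding a distinct fluorescent protein. The community was pre-grown overnight to OD600 1.0, diluted to 0.3, and added at 70 µl to 384-well plates acoustically predosed with library drugs (10 µM final) for 24 h of growth in minimal SM medium. Single-auxotroph fluorescent strains set thresholds and autofluorescence correction, and each subpopulation's abundance was scored as a z-score against the vehicle-well median.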

[3] = system: Saccharomyces cerevisiae BY4741 SeMeCo community; test: z-score of subpopulation abundance vs DMSO median, subpopulation auxotrophic for M; higher = larger share of this subpopulation than in DMSO controls; details: 10 µM; 24 h; SM minimal medium; subpopulation (auxotrophy): M
Method in brief: as §1

[4] = system: Saccharomyces cerevisiae BY4741 SeMeCo community; test: z-score of subpopulation abundance vs DMSO median, subpopulation auxotrophic for L; higher = larger share of this subpopulation than in DMSO controls; details: 10 µM; 24 h; SM minimal medium; subpopulation (auxotrophy): L
Method in brief: as §1

[5] = system: Saccharomyces cerevisiae BY4741 SeMeCo community; test: z-score of subpopulation abundance vs DMSO median, subpopulation auxotrophic for U; higher = larger share of this subpopulation than in DMSO controls; details: 10 µM; 24 h; SM minimal medium; subpopulation (auxotrophy): U
Method in brief: as §1

[6] = system: Saccharomyces cerevisiae BY4741 SeMeCo community; test: z-score of subpopulation abundance vs DMSO median, subpopulation auxotrophic for H; higher = larger share of this subpopulation than in DMSO controls; details: 10 µM; 24 h; SM minimal medium; subpopulation (auxotrophy): H
Method in brief: as §1

[7] = system: Saccharomyces cerevisiae BY4741 SeMeCo community; test: z-score of subpopulation abundance vs DMSO median, subpopulation auxotrophic for LU; higher = larger share of this subpopulation than in DMSO controls; details: 10 µM; 24 h; SM minimal medium; subpopulation (auxotrophy): LU
Method in brief: as §1

[8] = system: Saccharomyces cerevisiae BY4741 SeMeCo community; test: z-score of subpopulation abundance vs DMSO median, subpopulation auxotrophic for HM; higher = larger share of this subpopulation than in DMSO controls; details: 10 µM; 24 h; SM minimal medium; subpopulation (auxotrophy): HM
Method in brief: as §1

[9] = system: Saccharomyces cerevisiae BY4741 SeMeCo community; test: z-score of subpopulation abundance vs DMSO median, subpopulation auxotrophic for HU; higher = larger share of this subpopulation than in DMSO controls; details: 10 µM; 24 h; SM minimal medium; subpopulation (auxotrophy): HU
Method in brief: as §1

[10] = system: Saccharomyces cerevisiae BY4741 SeMeCo community; test: z-score of subpopulation abundance vs DMSO median, subpopulation auxotrophic for HL; higher = larger share of this subpopulation than in DMSO controls; details: 10 µM; 24 h; SM minimal medium; subpopulation (auxotrophy): HL
Method in brief: as §1

[11] = system: Saccharomyces cerevisiae BY4741 SeMeCo community; test: z-score of subpopulation abundance vs DMSO median, subpopulation auxotrophic for HLU; higher = larger share of this subpopulation than in DMSO controls; details: 10 µM; 24 h; SM minimal medium; subpopulation (auxotrophy): HLU
Method in brief: as §1

[12] = system: Saccharomyces cerevisiae BY4741 SeMeCo community; test: z-score of subpopulation abundance vs DMSO median, subpopulation auxotrophic for HLM; higher = larger share of this subpopulation than in DMSO controls; details: 10 µM; 24 h; SM minimal medium; subpopulation (auxotrophy): HLM
Method in brief: as §1

[13] = system: Saccharomyces cerevisiae BY4741 SeMeCo community; test: z-score of subpopulation abundance vs DMSO median, subpopulation auxotrophic for LUM; higher = larger share of this subpopulation than in DMSO controls; details: 10 µM; 24 h; SM minimal medium; subpopulation (auxotrophy): LUM
Method in brief: as §1

[14] = system: Saccharomyces cerevisiae BY4741 SeMeCo community; test: z-score of subpopulation abundance vs DMSO median, subpopulation auxotrophic for HLUM; higher = larger share of this subpopulation than in DMSO controls; details: 10 µM; 24 h; SM minimal medium; subpopulation (auxotrophy): HLUM
Method in brief: as §1

[15] = system: Saccharomyces cerevisiae BY4741 SeMeCo community; test: z-score of subpopulation abundance vs DMSO median, subpopulation auxotrophic for UM; higher = larger share of this subpopulation than in DMSO controls; details: 10 µM; 24 h; SM minimal medium; subpopulation (auxotrophy): UM
Method in brief: as §1

[16] = system: Saccharomyces cerevisiae BY4741 SeMeCo community; test: z-score of subpopulation abundance vs DMSO median, subpopulation auxotrophic for LM; higher = larger share of this subpopulation than in DMSO controls; details: 10 µM; 24 h; SM minimal medium; subpopulation (auxotrophy): LM
Method in brief: as §1

[17] = system: Saccharomyces cerevisiae BY4741 SeMeCo community; test: z-score of subpopulation abundance vs DMSO median, subpopulation auxotrophic for HUM; higher = larger share of this subpopulation than in DMSO controls; details: 10 µM; 24 h; SM minimal medium; subpopulation (auxotrophy): HUM
Method in brief: as §1

Compound | mean cell size [1] | z-score of prototroph abundance [2] | z-score of subpopulation abundance [3] | z-score of subpopulation abundance [4] | z-score of subpopulation abundance [5] | z-score of subpopulation abundance [6] | z-score of subpopulation abundance [7] | z-score of subpopulation abundance [8] | z-score of subpopulation abundance [9] | z-score of subpopulation abundance [10] | z-score of subpopulation abundance [11] | z-score of subpopulation abundance [12] | z-score of subpopulation abundance [13] | z-score of subpopulation abundance [14] | z-score of subpopulation abundance [15] | z-score of subpopulation abundance [16] | z-score of subpopulation abundance [17]
O=C(O)c1ccccc1O [Salicylic acid] | 12.4 ± 0.14 | 0.79 | -0.07 | -0.26 | -0.01 | -0.17 | -0.68 | 0.33 | -1 | -0.19 | -0.57 | -1.09 | -0.79 | -0.68 | – | – | –
O=C(O)CCNC(=O)c1ccccc1 [Betamipron] | 12.6 ± 0.21 | -0.09 | 0.51 | -1.22 | 0.99 | -0.34 | -0.21 | -0.4 | 0.19 | -0.92 | -1 | -1.05 | -0.64 | -0.5 | 0.43 | – | –
N/C(=N\N=C\c1ccc(Cl)cc1)N/N=C/c1ccc(Cl)cc1 [Robenidine Hydrochoride] | – | -8.77 | 9.06 | -1.06 | -2.96 | 5.77 | -2.55 | 11.4 | -0.45 | 6.84 | 0.81 | 10.4 | – | 18.1 | 6.84 | 5.64 | –
CCn1cc(C(=O)O)c(=O)c2cc(F)c(N3CCNCC3)cc21 [Norfloxacin] | – | 0.05 | 0.77 | -0.15 | -0.7 | 0.31 | -0.24 | 0.41 | -0.03 | 0.28 | -0.16 | -0.51 | – | -0.9 | -0.54 | 0.65 | –
CN(C)[C@@H]1C(=O)C(C(N)=O)=C(O)[C@@]2(O)C(=O)C3=C(O)c4c(O)ccc(Cl)c4[C@@H](O)[C@H]3C[C@@H]12 [Demeclocycline HCl] | – | 0.9 | -1.78 | -0.08 | 0.03 | 0.67 | -0.08 | -1 | -0.34 | – | -0.4 | -0.17 | -0.57 | -0.17 | – | -0.4 | –
O=C(NCCN1CCOCC1)c1ccc(Cl)cc1 | 12.4 ± 0.22 | 0.89 | 0.03 | 1.75 | -0.52 | -0.65 | 0.18 | -0.79 | -1.32 | – | 0.17 | -0.28 | 0.42 | – | -1.28 | 1.06 | –
CN1CCN(CCCN2c3ccccc3Sc3ccc(Cl)cc32)CC1 [Prochlorperazine dimaleate salt] | 12.4 ± 0.15 | -0.98 | 0.75 | 0.41 | -0.36 | 1.05 | -0.07 | 1.58 | – | 0.69 | 0.49 | 0.12 | 1.88 | 0.48 | 0.65 | – | –
C[C@H]1c2cccc(O)c2C(O)=C2C(=O)[C@]3(O)C(O)=C(C(N)=O)C(=O)[C@@H](N(C)C)[C@@H]3[C@@H](O)[C@@H]21 [Doxycycline] | – | 1.27 | 0.04 | -0.26 | -0.63 | -0.79 | -0.52 | – | -1.25 | -0.31 | -0.24 | -0.1 | -0.15 | 0.32 | -1.44 | -0.26 | –
O=C(O)CCc1nc(-c2ccccc2)c(-c2ccccc2)o1 [Oxaprozin] | 13 ± 0.46 | 2.48 | -1.37 | -0.53 | -1.97 | – | -2.1 | – | -1.46 | -0.56 | -0.7 | -0.64 | -1.68 | -0.44 | -3.67 | -1 | –
C[C@]12CCC3=C4CCC(=O)C=C4CC[C@H]3[C@@H]1CC[C@@]2(O)CC#N [Dienogest] | 12.4 ± 0.18 | 0.42 | -0.36 | 0.12 | – | 0.11 | -0.52 | – | -0.02 | 0.26 | -0.53 | -0.38 | 0 | -0.14 | -0.39 | -0.44 | –
NC[C@@H]1O[C@H](O[C@H]2[C@@H](O)[C@H](O[C@@H]3[C@@H](O)[C@H](N)C[C@H](N)[C@H]3O[C@H]3O[C@H](CN)[C@@H](O)[C@H](O)[C@H]3N)O[C@@H]2CO)[C@H](N)[C@@H](O)[C@@H]1O [Neomycin sulfate] | – | 0.99 | -0.79 | 0.21 | 0.07 | 0.56 | 0.11 | -1.14 | -0.31 | -0.31 | -0.36 | -0.3 | -0.31 | – | -1.35 | -0.12 | –
NC(=O)Cc1cccc(C(=O)c2ccccc2)c1N [Nepafenac] | 12.3 ± 0.27 | 0.25 | 0.62 | 1.39 | -1.24 | – | -0.55 | 0.5 | -1.05 | 0.69 | 0.04 | – | 0.29 | 0.1 | -0.53 | 1.58 | -0.01
O=c1ccc2cc(O)c(O)cc2o1 [Esculetin] | 12.7 ± 0.16 | 2.22 | 5.32 | 1.75 | -7.81 | 3.92 | -7.32 | – | -7.17 | 2.44 | -3.44 | – | -3.61 | -0.38 | -8.53 | 3.28 | -4.69
C/C(=C\C(=O)OCCCCCCCCC(=O)O)C[C@@H]1OC[C@H](C[C@@H]2O[C@H]2[C@@H](C)[C@H](C)O)[C@@H](O)[C@H]1O [Mupirocin calcium] | 12.2 ± 0.29 | – | -0.19 | -0.72 | – | 0.77 | 0.56 | 0.83 | 1.13 | -0.37 | 0.12 | – | 0.39 | – | – | -0.21 | 1.29
CN1CCC(=C2c3ccccc3C=Cc3ccccc32)CC1 [Cyproheptadine hydrochloride] | 12.61 ± 0.097 | 0.23 | -0.18 | 0.25 | 0.43 | -0.32 | 0.02 | -0.58 | -0.56 | – | -0.31 | – | -0.73 | -0.08 | -0.25 | -0.35 | -0.68

From the supplement of paper PMC8975748
